Compound activity from PubChem BioAssay.
Rows were chosen to be rich in hits. Some 21% of all compounds tested hit in one or more screens of this group.
NS1 inh: influenza NS1 inhibition. AID 2326. Potency, µM (doses to about 46.1 µM). 0.4% of 270,000 active; calls by dose curve; also: actives are rising curves; nearly all actives have a fitted effect of over 50% in size
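Compounds were scored for reversing the slow growth caused by influenza A NS1 in S. cerevisiae, measured by optical density at 600 nm. Assay medium contained 2% galactose at pH 6.0; NS1-free yeast of the same strain were the positive control.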
CHX counter: counter-screen for Shiga toxin inhibitors: cycloheximide protein synthesis inhibition; 12% of 300,000 active; max response, %; cell reporter, cycloheximide protein synthesis inhibition counterscreen; in the data active = max response mostly above about 13%, no sharp cut-off; inactive = mostly below about 14%; also: read at 38.3 µM for the half of the compounds with a filed dose
Pf growth 48h: P. falciparum growth inhibition at 48 hours (one generation); P. falciparum luciferase growth in erythrocytes, 48 h; Potency, µM (highest dose often 28.7 µM), most hits filed as inhibitors; 5.9% of 310,000 active
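Luciferase-expressing parasites in RBCs, 2% Hct / 0.1% parasitemia final; RPMI 1640 + 0.5% Albumax; 37 C, 5% CO2, one generation; luminescence read-out, lower signal = inhibition.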
Shiga toxin inh: inhibitors of Shiga toxin in Vero cells; Vero cells, Shiga toxin protein synthesis inhibition reporter; 9.2% of 290,000 active; inhibition, % at 38.7 µM; in the data active = inhibition mostly above about 28%, no sharp cut-off; inactive = mostly below about 43%
Sm TGR inh: S. mansoni TGR enzyme inhibition | purified TGR, DTNB reduction, TNB absorbance 405 nm | Potency, µM (series often up to 114 µM), hits mostly inhibitors | 3% of 360,000 active | AID 485364; also: nearly all actives have a fitted effect of over 60% in size
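First, TGR (20 nM dispensed) and NADPH were mixed with compound. Second, a 15 min room-temperature incubation followed. Third, further NADPH and then DTNB were added to start the reaction. Finally, TNB absorbance was monitored kinetically.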
Pf growth 96h: inhibits malaria parasite growth, 96 h | P. falciparum luciferase reporter growth, 96 h | Potency, µM (series often up to 28.7 µM), usual class: inhibitors | 6.9% of 320,000 active | AID 504834
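Two parasite generations (96 h, 37 C, 5% CO2) of compound exposure in infected erythrocytes (0.05% parasitemia, 2% hematocrit). Luciferase-reporter P. falciparum; decreased luminescence indicates inhibited growth, aimed at apicoplast-acting delayed death.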
NS1 inh valid: influenza NS1 function inhibition validation; shares compounds with NS1 inh; influenza NS1 function cell assay, 15-point titration; activity change, negative = inhibition, % at 32.9 µM; 1,400 tested, under 10 active; AID 492980; calls by dose curve
Flu PR8 replic: influenza NS1 inhibitors: inhibition of influenza A/PR/8/34 replication | shares compounds with NS1 inh | MDCK infected influenza A/PR/8/34, virus titer TCID50; hits give low values | virus titer (log TCID50), log10 TCID50 at 5 µM | 30% of 95 active | AID 504647; call rule not given here
Numbers stand for hits; . = inactive; ? = inconclusive; / = no result shown; [ ] = dose if it differs, or a comment. Unless noted, calls follow the shape of the dose curve; as a rule, active = well fitted curve in the direction sought with a large enough effect; inconclusive = small, poorly fitted or top-dose-only effect, or another doubt; inactive = no such curve, though single readings can be large; an effect the other way counts as inactive or inconclusive.

SMILES | NS1 inh | CHX counter | Pf growth 48h | Shiga toxin inh | Sm TGR inh | Pf growth 96h | NS1 inh valid | others
Cc1ccc2[nH]c(CSc3nnc(NC(=O)c4ccccc4C)s3)cc(=O)c2c1 | / | / | / | / | . | / | /
CCOc1cc(/C=N/Nc2nc(-c3cccc(S(=O)(=O)N4CCCC4)c3)cs2)ccc1O | 10µM | . | 9.3µM | . | . | 10µM | .
Cc1ccc2c(c1)NCC(C(=O)NC1CCCCC1)O2 (centres undefined) | 7.9µM | . | . | . | . | . | .
COc1ccc(-c2nnc(SC(C)C(=O)NCc3ccc4c(c3)OCO4)n2Cc2ccco2)cc1 (centres undefined) | . | . | / | . | ? | . | /
CCOC(=O)Cc1cc(=O)n(-c2nc3ccccc3s2)[nH]1 | 10µM | . | . | . | . | ? | .
COc1ccccc1CN1CC(C(=O)NCCc2ncccc2C)CCC1=O (centres undefined) | . | . | . | . | . | ? | /
O=c1cc(O)c2sc3nc(-c4ccccc4)cc(C(F)(F)F)c3c2[nH]1 | ? | . | ? | . | . | ? | .
Cc1cccc(NC(=S)N=Nc2c(O)n(C)c3ccc(S(=O)(=O)N4CCOCC4)cc23)c1 | ? | . | 8.28µM | . | . | 2.33µM | .
COC(=O)Cc1[nH]nc2c1C(c1ccc(O)c(OC)c1)C(C#N)=C(N)O2 (centres undefined) | 10µM | . | . | . | . | . | ?
O=C(O)c1nc(NCCc2ccccc2)ncc1Cl | . | . | . | . | . | . | /
Cc1ccc(Cl)cc1NC(=O)Nc1cccc(OCc2cc(=O)n3ccccc3n2)c1 | / | / | / | / | . | / | /
CCOC(=O)Nc1ccc2c(CN3CCN(S(=O)(=O)c4ccccc4)CC3)cc(=O)oc2c1 | 8.9µM | . | 9.3µM | . | . | 6.6µM | .
COc1ccccc1-n1c(SCC(=O)N2CCCC2)nc2cccnc21 | 2µM | . | . | . | . | . | .
Cc1cccc(C)c1NC(=O)Cn1nnc(C(=O)Nc2ccc(F)cc2F)c1N | . | . | . | . | . | . | /
NC(Cc1c[nH]c2ccccc12)C(=O)NCc1ccccc1 (centres undefined) | ? | . | . | . | . | . | .
COc1ccc(C(=O)Nc2nc(C)c(C(C)=O)s2)cc1S(=O)(=O)N1CCOCC1 | / | / | . | / | . | ? | /
COC(=O)Cn1c(CN2CCC(Cc3ccccc3)CC2)nc2c1c(=O)n(C)c(=O)n2C | ? | . | ? | . | . | . | .
Cc1ccc(S(=O)(=O)NC(Cc2ccccc2)C(=O)O)cc1 (centres undefined) | . | . | . | . | . | . | /
CCN(CC)C(=O)c1sc2nc(-c3cccs3)cc(-c3ccc(Cl)cc3)c2c1N | 4.5µM | . | ? | . | . | 7.4µM | ?
O=C(COc1ccc(S(=O)(=O)N2CCCC2)cc1)NCc1cccnc1 | ? | . | . | . | . | . | .
Cn1ccc(C(=O)N2CCCc3ccccc32)n1 | . | . | . | . | . | . | /
O=C(CN1C(=O)S/C(=C/C=C/c2ccccc2)C1=O)Nc1ccc(C(=O)O)cc1 | / | . | . | . | . | . | /
COC(=O)c1nc(NC(C)=O)n[nH]1 | . | . | . | . | . | ? | /
COc1ccccc1-n1c(SCC(=O)NCc2ccc3c(c2)OCO3)nc2cc([N+](=O)[O-])ccc21 | 13µM | . | ? | . | . | ? | .
CCCCC(C(=O)O)C(C)CC(=O)Nc1ccn(-c2ccccc2)n1 (centres undefined) | 2.8µM | . | . | . | . | . | .
SMILES | NS1 inh | CHX counter | Pf growth 48h | Shiga toxin inh | Sm TGR inh | Pf growth 96h | NS1 inh valid | others
CC(Sc1nc2ccc(C(=O)c3ccccc3)cc2[nH]1)C(=O)O (centres undefined) | . | . | ? | . | . | . | /
COc1ccc(-c2cnnn2-c2ccc(NC(=O)c3ccc(S(=O)(=O)N4CCCCC4)cc3)cc2)cc1OC | 5µM | . | 4.1µM | . | . | 1.5µM | . | Flu PR8 replic=7.3
COc1ccc2nc(NC(=O)CSc3nc(C)cc(C)n3)sc2c1 | . | . | / | . | . | . | /
Cc1cc2cc(CNC(=O)c3ccc(C)c([N+](=O)[O-])c3)ccc2[nH]1 | 8.9µM | . | . | . | . | . | .
CCOC(=O)C1=C(CSc2nc3c(cc2C#N)CN(C)CC3)OC(N)=C(C#N)C1c1ccc(F)cc1 (centres undefined) | 10µM | . | / | . | . | ? | .
COC(=O)C1=C(C)NC2=C(C(=O)CCC2)C1c1cn(Cc2ccc(Cl)cc2Cl)nc1-c1ccccc1 (centres undefined) | 13µM | . | 2.6µM | . | . | 1.9µM | .
CCNC(=S)NCc1ccc2[nH]c(C)cc2c1 | 11µM | . | . | . | . | . | .
CCOc1ccc(N2C(=O)c3ccccc3C2=O)cc1 | . | . | . | . | . | / | /
Cn1c(/N=C/c2c(O)ccc3ccccc23)nc2ccccc21 | 11µM | 69 | . | 81 | 10µM | . | ?
O=C(Nc1nc(-c2ccc(Cl)cc2Cl)cs1)C1CCCO1 (centres undefined) | . | . | . | . | . | . | /
O=C(CCC(=O)N1CCOc2ccccc21)Nc1cc(F)ccc1F | . | . | . | . | . | ? | /
COc1cccc(C(=O)n2nc(-c3ccco3)nc2NCc2cccs2)c1 | / | / | / | / | . | / | /
Cc1nn(-c2ccccc2)c2c1C(c1ccc([N+](=O)[O-])cc1)N1C(=N2)C(=O)Nc2ccccc21 (centres undefined) | 10µM | . | ? | . | . | 5.86µM | .
C=CCNC(=O)C1CC(=O)N(c2ccc(OCC(=O)Nc3c(C)cccc3C)cc2)C1 (centres undefined) | ? | . | . | . | . | . | .
COC(=O)c1ccc(NCCc2csc(-c3ccc(C)cc3)n2)c([N+](=O)[O-])c1 | . | . | . | . | . | . | /
Cc1oc(-c2ccccc2F)nc1CS(=O)CC(=O)NCc1cccs1 (centres undefined) | 11µM | . | / | . | . | . | .
N#C/C(=C\c1c[nH]c2ccccc12)C(=O)Nc1ncc(Cc2ccc(Cl)cc2Cl)s1 | 11µM | . | . | . | . | ? | .
COc1cc(C(=O)NCCc2ccc(S(N)(=O)=O)cc2)cc(OC)c1OC | ? | . | . | . | . | . | .
COC(=O)[C@H]1C[C@@H]1[C@H](NC(=O)[C@H]1C[C@@H]1[C@H](NC(=O)OCc1ccccc1)c1ccccc1)c1ccccc1 | 10µM | . | ? | . | . | 15µM | .
COc1cccc(N(CC(=O)NC2CCCCC2)C(=O)CCCC(=O)Nc2ccccn2)c1 | . | . | ? | . | . | . | /
CC(C)=CCN1CCN(Cc2cn(C(C)C)c3ccccc23)CC1CCO (centres undefined) | 11µM | . | ? | . | . | ? | .
Cc1ccc2nc(SCC(=O)NC3CC3)[nH]c2c1 | . | . | . | . | . | . | /
CCOc1ccc(N2C(=O)NC(=O)/C(=C\c3ccc(N4CCOCC4)cc3C)C2=O)cc1 | . | . | . | . | ? | . | /
CCOCCCn1c(SCC(=O)NCc2ccccc2)nc2c(sc3ccccc32)c1=O | / | / | / | / | . | / | /
